Laboratory results: PubChem BioAssay (NCI)
This is part of a sample that, as a whole, favours compounds with a hit. Of some 79,000 tested, about 15% had one in any assay. No stated cut-off is given here; in the data, active means growth inhibition above about 70%; inactive means the rest.

Columns and labels:
[1] = NCI Yeast Anticancer Drug Screen. Data for the rad50 strain (AID 155);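 further: 0% = growth of vehicle-only cultures of the same strain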; details: S. cerevisiae rad50 strain growth inhibition; at 50.0 µM; hits give high values
Procedure, shortened: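 DNA repair mutant yeast, compound exposure, growth read-out; inhibition is taken relative to vehicle.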

[2] = NCI Yeast Anticancer Drug Screen. Data for the mec2-1 strain (AID 157); details: S. cerevisiae mec2-1 strain, at 50.0 µM, hits give high values
Procedure, shortened: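 Test agents were screened against the mec2-1 yeast strain, with defined DNA repair or cell cycle alteration. Growth was scored as inhibition against vehicle-only controls.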

[3] = NCI Yeast Anticancer Drug Screen. Data for the sgs1 mgt1 strain (AID 161);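 further: 0% = growth of cultures given vehicle only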; details: S. cerevisiae sgs1 mgt1 strain, at 50.0 µM, hits give high values
Procedure, shortened: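 Mutant yeast exposed to compound; growth scored against vehicle-only wells.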

[4] = NCI Yeast Anticancer Drug Screen. Data for the cln2 rad14 strain (AID 165);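 further: 0% = growth equal to vehicle treated cultures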; details: S. cerevisiae cln2 rad14 strain, at 50.0 µM, hits give high values
Procedure, shortened: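 Growth of compound-exposed yeast (cln2 rad14 genotype) measured and expressed as inhibition relative to vehicle.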

[5] = NCI Yeast Anticancer Drug Screen. Data for the bub3 strain (AID 167); details: S. cerevisiae bub3 mutant strain, at 50.0 µM, hits give high values
Procedure, shortened: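 In this screen, a yeast mutant lacking normal mitotic checkpoint function is challenged with compound. Relative growth versus vehicle gives the inhibition value.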

[6] = NCI Yeast Anticancer Drug Screen. Data for the mlh1 rad18 strain (AID 175); details: S. cerevisiae mlh1 rad18 strain growth inhibition; at 50.0 µM; hits give high values
Procedure, shortened: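 In this whole-cell yeast screen, a strain with altered DNA damage repair is challenged with compound, and its growth is measured against matched vehicle-treated controls.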

Measured: growth inhibition

NC(CC1=CS(=O)(=O)c2ccc(Cl)cc21)C(=O)O (stereo not drawn)
inactive: [1] 18.4% | [2] 19.3% | [3] 4.45% | [4] -16.2% | [5] 23.8% | [6] 23.9%

Cn1nc(-c2ccccc2)c2c(/C=C/c3ccc(F)cc3)onc2c1=O
inactive: [1] -14.4% | [2] -17.9% | [3] 8.55% | [4] 8.35% | [5] 0.05% | [6] -15.3%

CC(Cc1ccccc1)NN (stereo not drawn)
inactive: [1] 14.8% | [2] 9.55% | [3] 16.5% | [4] 5.65% | [5] 10.4% | [6] 9.4%
